Laboratory results taken from PubChem BioAssay AID904 (National Center for Advancing Translational Sciences (NCATS), 2007).
Among all 55,000 compounds or so, about 530 (0.96%) were called active. About 7% were inconclusive and are not listed. The sample as a whole holds a higher share of actives than the screen did. A number with no mark means an inactive call. The call rests on the fitted dose curve; in most records, active means well fitted cell-killing curve with a large enough effect; inconclusive means small, poorly fitted or top-dose-only effect; inactive means no such curve, though single readings can be large or run the other way.

Experiment: qHTS Screen for Compounds that Selectively Target Cancer Cells with p53 Mutations: Cytotoxicity of p53 Null Cells at the Nonpermissive Temperature; further: nearly all actives have a fitted effect of over 50% in size;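 on activity, negative = cell killing: 0% = DMSO only and -100% = full killing by 100 µM tamoxifen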
Settings: H1299 p53-null (neo) cells, 39C, ATPlite viability, 24 h; series mostly up to 46.1 µM; activity, negative = cell killing: at the top concentration
Excerpt: NIH Chemical Genomics Center [NCGC] NIH Molecular Libraries Screening Centers Network [MLSCN] MLSCN Grant: 1 X01 MH079844-01 Assay Submitter (PI): Dr. SUN, YI, University of Michigan NCGC Assay Overview: Synthetic Lethal Screen for Compounds to Kill Cancer Cells with p53 Mutation. Tumor suppressor gene p53 serves as a major cellular barrier against tumorigenesis. […] The goal of this screening is to identify small molecule probes that selectively kill cancer cells with mutations in p53. This screening was carried out using two lines of H1299 lung cancer cells. The H1299-p53 A138V line express a temperature sensitive p53 mutant (p53ts) in which the mutant p53 protein (A138V) is in the mutant confirmation when grown at 39C (the nonpermissive temperature) and in the wild type conformation when grown at 32C (the permissive temperature). A H1299-neo line (p53 null) grown at both 39C and 32C were used as counter-screens to filter out false positive associated with temperature shifting. The small molecular compounds that selectively target mutant p53-containing cancer cells were selected as candidate probes for further study. A cytotoxicity assay based on the measurement of ATP contents in cells was used in this screen. Concentration-responses of all the compounds in the library collection were determined in qHTS using the cell lines and temperature conditions as above.
NCGC Assay Protocol Summary: Both the H1299-p53A138V and H1299-neo cell lines were provided by Dr.Yi Sun, a PI at the University Michigan. The cells were maintained and cultured at 37C. The resuspended frozen cells were used to plate the cells in the 1536-well assay plates at a density of 600 cells per well in 5 ul medium. The assay plates with the cells were incubated at 37C for 16 to 30 hours before the experiments. The library compounds in DMSO solution were added to the cells in assay plates and incubated 24 hours at 39C (for mutant p53 conformation) or 32C (for normal p53 conformation as control). An ATP_lite assay kit (PerkinElmer) was used to determine the cell viability. Tomaxifen (100uM) was used as the positive control for cell killing. Data were normalized to the controls for basal activity (DMSO only) and 100% killing (100uM tamoxifen). AC50 values were determined from concentration-response data modeled with the standard Hill equation. P53 assay protocol: 1. Reagent; 5 uL H1299-p53A138V or H1299-neo cell cells/well 2. Time; overnight; 37C incubation 3. Compounds; 23 nL; 5.9 nM to 46 uM 4. Controls; 23 nL; Tamoxifen 100 uM 5. Time; 24 hr; 39C incubation 6. Reagent; 3 uL; ATP_Lite reagent 7. Time; 20 min; Room Temperature 8. Detection; Luminescence; Viewlux plate reader Keywords: p53, synthetic lethal, cancer, cell viability, cytotoxicity, H1299 cell line, luminescence, MLSMR, MLSCN, NIH Roadmap, qHTS, NCGC
Potency means the concentration at half of the fitted maximal effect.

Row | SMILES | activity, negative = cell killing | Potency
1 | CCOc1ccc(C(=O)/C=C/c2cn(CC(O)CN3CCCCCC3)c3ccccc23)cc1 (stereo unspecified) | – | 12.6 µM (active)
2 | Cc1ccccc1NC(=O)c1c(NC(=O)c2ccccc2F)sc2c1CCC(C)C2 (stereo unspecified) | 3.45% | –
3 | O=[N+]([O-])c1ccc(N2CCN(S(=O)(=O)c3ccccc3)CC2)cc1N1CCc2ccccc2C1 | 39.8% | –
4 | O=C(COC(=O)c1cc2c(s1)CCCC2)NCc1ccccc1Cl | -13.8% | –
5 | O=c1n(Cc2cccc(C(F)(F)F)c2)c2ccccc2c2nc(-c3ccccc3)nn12 | 2.19% | –
6 | Cc1cc[n+](-c2[nH]c(=O)sc2/C=N/NC(=O)c2ccccc2[O-])cc1C | 21.4% | –
7 | CCc1ccc(CNC(=O)c2cc3cc4ccc(OC)cc4nc3o2)cc1 | -17.3% | –
8 | CCCCN1CC(c2nc3ccccc3n2CCCCOc2ccc(C)cc2C)CC1=O (stereo unspecified) | 15.7% | –
9 | CCc1nnc(SCc2nc(-c3cccc(C)c3)oc2C)c2cc3sc(C)cc3n12 | -17.9% | –
10 | CCOc1ccc(NC(=O)c2ncoc2-c2ccco2)cc1 | – | 5.01 µM (active)
11 | Clc1ccc(-n2nnnc2-c2cnc(-c3ccccn3)nc2-c2cccs2)cc1 | -18.6% | –
12 | Cc1cc(C)cc(C(=O)N2CCN=C2SCc2ccc([N+](=O)[O-])cc2)c1 | -7.93% | –
13 | Cc1ccc(-c2nnc(Nc3ccc(OCC(N)=O)cc3)c3ccccc23)cc1S(=O)(=O)NCC1CCCO1 (stereo unspecified) | – | 12.6 µM (active)
14 | COc1ccc(-c2cc3ccc(OCc4nn[nH]n4)cc3oc2=O)cc1 | – | 10 µM (active)
15 | Cc1ccc(Cl)cc1N1CCN(C(=O)CN2C(=O)COc3ccc(S(=O)(=O)N4CCOCC4)cc32)CC1 | -21.1% | –
16 | CCn1c2ccccc2c2nnc(N3CCN(c4cc(C)ccc4C)CC3)nc21 | 23.4% | –
17 | Cc1ccc(-c2nnc(Nc3cccc(Br)c3)c3ccccc23)cc1S(=O)(=O)NCC1CCCO1 (stereo unspecified) | 13.7% | –
18 | CC1=CC(=C(C#N)c2nc3ccccc3s2)C=C(C)N1c1ccc(F)cc1F | 34.3% | –
19 | O=C(Cc1ccc(Cl)cc1)NCC(c1cccs1)S(=O)(=O)c1ccc(Cl)cc1 (stereo unspecified) | 18.8% | –
20 | N#Cc1c(-c2ccc(F)cc2)cc(C2CC2)nc1SCC(=O)c1cccs1 | -5.05% [at 1.84 µM] | –
21 | CCOC(=O)/C(C#N)=C/c1ccc(N2CCN(Cc3ccccc3)CC2)cc1 | 2.74% [at 1.84 µM] | –

Row | SMILES | activity, negative = cell killing | Potency
22 | Cc1c(NC(=O)c2cc(-c3ccc(Br)cc3)on2)c(=O)n(-c2ccccc2)n1C | 16.8% | –
23 | Cc1ccccc1CNC(=O)CSc1nnc(C)c2c(C)n(-c3ccccc3)nc12 | 30.6% | –
24 | Cc1ccc(NC(=O)CN2C(=O)CC(C)Sc3ccccc32)c(C)c1 (stereo unspecified) | -6.72% | –
25 | COc1cc(Nc2nc(-c3ccc(OC)c(OC)c3)nc3ccccc23)cc(OC)c1 | – | 14.1 µM (active)
26 | COc1ccc2cc(-c3nc(Cl)c4c5c(sc4n3)CC(C)CC5)c(=O)oc2c1 (stereo unspecified) | -14.6% | –
27 | O=C(Nc1nc2c(s1)CCCC2)c1ccccc1F | – | 7.94 µM (active)
28 | COc1cc(CNC(=O)c2cc3n(n2)CCCN(Cc2cccc(F)c2)C3=O)cc(OC)c1OC | -11.9% | –
29 | Cc1ccccc1CNC(=O)C(=O)NCC(c1cccs1)S(=O)(=O)c1cccs1 (stereo unspecified) | – | inactive
30 | CC(C)(C)c1ccc(C(=O)NCc2nnc(SCC(=O)N3CCCc4ccccc43)n2-c2ccccc2)cc1 | -3.75% | –
31 | CC(=O)c1ccc(NC(=O)c2nc3nc(C)cc(C(F)F)n3n2)cc1 | 11.3% | –
32 | Cc1ccccc1C(=O)Nc1cc(C)c(O)c(-c2nc3ccccc3o2)c1 | -18% | –
33 | CCOc1ccc(S(=O)(=O)N/N=C(\C)c2ccc(Cl)c(Cl)c2Cl)cc1 | 13.3% | –
34 | CC1=C(c2ccc(Cl)cc2)S(=O)(=O)N=C1N1CCN(c2cc(C)ccc2C)CC1 | -12.3% | –
35 | COc1ccc(NC(=O)Cn2c(=O)n(CCC(C)C)c(=O)c3cccnc32)cc1Cl | -16.3% | –
36 | CCc1nnc(SCC(=O)Nc2cc(OC)ccc2OC)nc1CC | -14.4% | –
37 | O=C(O)c1ccc(CSc2nc3cccnc3n2Cc2cccc(F)c2)cc1 | -10.2% | –
38 | COc1ccc(NC(=O)c2cc3cc(C)ccc3n2C)cc1 | -7.99% | –
39 | Cc1cc(C)cc(OC(C)C(=O)Nc2nc3c(s2)CCCC3)c1 (stereo unspecified) | 7.6% | –
40 | COc1ccc(S(=O)(=O)NCC(c2ccco2)N2CCOCC2)cc1 (stereo unspecified) | 5.2% | –
41 | Cc1c(C(=O)NCCCc2ccccc2)cccc1[N+](=O)[O-] | -7.93% [at 1.84 µM] | –
42 | COc1ccc2oc(=O)c(-c3cn4c(n3)sc3cc(OC)ccc34)cc2c1 | -0.0282% | –

Row | SMILES | activity, negative = cell killing | Potency
43 | Cc1c(Cl)cccc1NC(=O)c1noc2c1CCCC2 | -12.7% | –
44 | COc1ccc(CNC(=O)c2ccc3c(O)c(S(=O)(=O)c4ccccc4)c(=O)[nH]c3c2)cc1 | -10.1% | –
45 | CCCCOC(=O)/C(C#N)=C/c1ccc(-c2cccc(C(F)(F)F)c2)o1 | 20.7% | –
46 | Cc1nn(Cc2ccc(Cl)cc2)c(Cl)c1/C=N/NC(=O)CNc1ccccc1F | 34.8% | –
47 | CSc1nc(Nc2ccc(F)cc2)cc(-c2ccccc2)n1 | – | 15.8 µM (active)
48 | c1ccc(-c2noc(-c3cccs3)n2)nc1 | – | 14.1 µM (active)
49 | COc1ccc(CCNc2nc(-c3ccc(F)cc3)cc(C(F)(F)F)n2)cc1OC | -13.6% | –
50 | CCCS(=O)(=O)c1ncc(Cl)c(C(=O)Nc2scc(-c3ccccc3)c2C(=O)OCC)n1 | -27.2% | –
51 | Cc1cccc(NC(=O)Cn2nc(-c3ccc(Cl)cc3)c3ccccc3c2=O)c1 | 1.82% | –
52 | COc1ccc(-c2cc(C(=O)Nc3sc4c(c3C(N)=O)CCCC4)no2)cc1 | -15.4% | –
53 | COc1cc(Cl)c(C)cc1NC(=O)COC(=O)c1cc(SC)ccc1Cl | 6.7% | –
54 | Cc1ccc(CN(C(=O)COc2ccc(Cl)cc2C)C2CCS(=O)(=O)C2)o1 (stereo unspecified) | 1.18% | –
55 | COc1cc(C(=O)Nc2ccc(-n3c(C)nc4ccccc4c3=O)cc2)cc(OC)c1OC | 19% | –
56 | O=C(Nc1cc(C(F)(F)F)ccc1Cl)C(=O)N1CCCCC1 | -3.07% [at 1.84 µM] | –
57 | CCN(C(=O)Cn1c(=O)nc(-c2ccccc2)c2cc(Cl)ccc21)c1cccc(C)c1 | – | 12.6 µM (active)
58 | Cc1ccc(O)c(NC(=O)CCS(=O)(=O)c2nc(-c3ccc4c(c3)OCO4)cc(C(F)(F)F)n2)c1 | 68.3% | –
59 | O=C(COc1nc2ccccc2nc1N1CCOCC1)NCC(F)(F)F | -2.52% | –
60 | Cc1cccc(NC(=S)Nc2ccc3cn[nH]c3c2)c1 | 13% | –
61 | CCC(CC)c1nn2cc(-c3ccccc3)nc2s1 | – | 7.94 µM (active)
